# High-throughput results: PubChem, Sanford-Burnham Center for Chemical Genomics
# This is a sample that favours compounds with a hit; in the whole collection about 4% have one here.
# tim23-1 inh = growth inhibitors of tim23-1 mutant yeast, primary screen, luminescence, uHTS | S. cerevisiae tim23-1 growth, BacTiter-Glo luminescence, 24 h | inhibition, % at 20 µM | 330,000 tested, 1.3% active;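 active means growth inhibition of the mutant yeast at or above 50%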;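 further: temperature-sensitive mutant grown at 25 °C; plate controls were DMSO-treated mutant yeast for no effect and medium wells lacking yeast for full effect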
# tim10-1 inh = growth inhibitors of tim10-1 mutant yeast, primary screen, luminescence, uHTS. S. cerevisiae tim10-1 ts strain growth, BacTiter-Glo, 24 h. inhibition, % at 20 µM. 330,000 tested, 2.2% active;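 active means inhibition of at least 40%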;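 further: mutant grown at 25 °C; 0% = DMSO wells with yeast and 100% = wells holding no yeast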
# NLRP3 yeast inh = NALP3 inflammasome inhibitors in reconstituted yeast, primary screen, luminescence, uHTS; Yeast reconstituted NLRP3/ASC/caspase-1, beta-gal luminescence, 24 h; 330,000 tested, 0.39% active; AID 2825, 2010; inhibition, % at 10 µM;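 active means inhibition of 50% or more; inactive means inhibition below 50%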;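 further: plate controls were induced DMSO wells for no effect and uninduced yeast grown without galactose for full effect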
# NALP1 yeast inh = NALP1 inflammasome inhibitors in reconstituted yeast, colorimetric, S. cerevisiae, triplicate retest; S. cerevisiae NALP1/ASC/caspase-1 growth, X-gal OD620, 72 h; inhibition, % at 10 µM; 280,000 tested, 0.61% active; AID 2071, 2009; in the data active means inhibition mostly above about 24%, no sharp cut-off; inactive means mostly below about 32%
# TIM10 inh = growth inhibitors of isogenic TIM10 control yeast, primary screen, counter-screen for tim10-1 yeast inhibitor project, luminescence, uHTS | S. cerevisiae TIM10 strain growth, BacTiter-Glo luminescence, 24 h | inhibition, % at 10 µM | 330,000 tested, 1.4% active | AID 463195, 2010;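 active means inhibition of 40% or more at the single tested concentration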;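 further: wild-type TIM10 isogenic control strain grown at permissive 25 °C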
# tim10-1 confirm = growth inhibitors of tim10-1 mutant yeast, confirmation, single concentration, luminescence, S. cerevisiae; shares compounds with tim10-1 inh; S. cerevisiae tim10-1 ts strain growth, BacTiter-Glo, 24 h; inhibition, % at 20 µM; 7,400 tested, 56% active; AID 463213, 2010;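 active means inhibition of yeast growth at or above a set limit in either of two repeat tests at 20 µM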;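 further: tim10-1 mutant grown at permissive 25 °C to find synthetic lethal compounds; 0% = DMSO yeast wells and 100% = medium wells without yeast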
# TIM10 conf = growth inhibitors of wild-type TIM10 yeast, confirmation, counter-screen for tim10-1 synthetic lethality project, single concentration, luminescence, S. cerevisiae. 4,600 tested, 63% active. S. cerevisiae tim10 strain growth, BacTiter-Glo luminescence, 24 h. AID 463215, 2010. shares compounds with TIM10 inh. inhibition, % at 10 µM;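 active means inhibition of yeast growth at or above a set limit in either of two replicates at 10 µM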;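 further: this counterscreen used the strain with wild-type TIM10; 0% = yeast with DMSO and 100% = medium wells lacking yeast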
# tim23-1 confirm = tim23-1 mutant yeast growth inhibitors, confirmation, luminescence, single concentration. shares compounds with tim23-1 inh. S. cerevisiae tim23-1 growth, BacTiter-Glo luminescence, 24 h. inhibition, % at 20 µM. 4,400 tested, 83% active. AID 463218, 2010;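 active means inhibition above about 39% in either of two replicate wells at 20 µM, limit read from the data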;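 further: temperature-sensitive tim23-1 mutant grown at 25 °C; 0% = DMSO wells with yeast and 100% = medium wells without yeast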
# Starred values were filed as active, the others as inactive; . = not tested or not shown.
SMILES,tim23-1 inh,tim10-1 inh,NLRP3 yeast inh,NALP1 yeast inh,TIM10 inh,tim10-1 confirm,TIM10 conf,tim23-1 confirm
O=C(Nc1ccccc1N1CCCC1)c1ccc([N+](=O)[O-])o1,66*,65*,17,24,52*,55*,45*,66*
CCc1cc(C(=O)NNC(=S)Nc2cccc(C)c2)cs1,2,36,3,5,23,.,.,.
CC(C)(C)c1ccc(S(=O)(=O)N2CCN(CCC#N)CC2)cc1,51*,50*,10,25,17,27,.,37
CCOc1ccccc1N(CC(=O)Nc1ccccc1C(=O)N1CCCC1)S(C)(=O)=O,5,-10,8,-1,-2,.,.,.
Cc1sc(NC(=O)c2ccco2)c(C(c2cccnc2)N2CCN(C)CC2)c1C (stereo not given),24,10,18,10,-1,.,.,.
C=CC[C@@H]1C=C(C)C[C@H](C)C[C@H](OC)[C@H]2O[C@@](O)(C(=O)C(=O)N3CCCC[C@H]3C(=O)O[C@H](/C(C)=C/[C@@H]3CC[C@@H](O)[C@H](OC)C3)[C@H](C)[C@@H](O)CC1=O)[C@H](C)C[C@@H]2OC,68*,77*,42,.,73*,79*,74*,68*
